Measured values from PubChem BioAssay.
The source made the active and inactive calls.

Legend:
Albumin (Bos taurus) = Albumin (Bos taurus) (UniProt P02769); test: bovine serum albumin binders on microarray, profiling panel, artefact control for SMM control protein annotation, biochemical, small-molecule microarray, Alexa647 label, 635/667 nm fluorescence (AID 1118); conditions: BSA-A647 binding, fluorescence 635 nm, higher = more signal;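 also: score merges 667 nm emission intensity and signal-to-noise per printed compound spot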
Chain of Albumin (Bos taurus) (P02769 whole entry, looked up): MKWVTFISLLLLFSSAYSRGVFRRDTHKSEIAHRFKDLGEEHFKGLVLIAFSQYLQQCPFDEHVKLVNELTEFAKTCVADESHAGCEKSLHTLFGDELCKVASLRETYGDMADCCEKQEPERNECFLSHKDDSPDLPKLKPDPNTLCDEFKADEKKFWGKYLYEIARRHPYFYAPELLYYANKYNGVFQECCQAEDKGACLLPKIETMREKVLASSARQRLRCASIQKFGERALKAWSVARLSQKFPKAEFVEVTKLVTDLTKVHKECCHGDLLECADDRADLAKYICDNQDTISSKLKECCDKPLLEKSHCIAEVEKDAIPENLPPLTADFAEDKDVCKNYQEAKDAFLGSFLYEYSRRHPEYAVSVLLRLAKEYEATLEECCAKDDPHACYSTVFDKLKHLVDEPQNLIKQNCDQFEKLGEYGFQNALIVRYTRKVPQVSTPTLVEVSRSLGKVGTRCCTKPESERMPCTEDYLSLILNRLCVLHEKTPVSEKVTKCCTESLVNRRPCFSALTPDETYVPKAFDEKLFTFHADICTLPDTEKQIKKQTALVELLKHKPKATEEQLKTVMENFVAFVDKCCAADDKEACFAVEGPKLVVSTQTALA

[1] = small-molecule microarray binders of probe aXIP, primary screen, biochemical, NeuroSMM set, 635/667 nm fluorescence (AID 1119); conditions: higher = more signal, called active from +8 up or from −8 down;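 also: probe is the protein aXip251-270 applied at 1 µg/mL to compound-printed slides; binding of probe to printed compounds measured as 667 nm fluorescence plus signal to noise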
[2] = small-molecule binders of probe aNOTCH3, primary screen, biochemical, small-molecule microarray, 635/667 nm fluorescence (AID 1120); conditions: higher = more signal;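 also: probe is a biotin-tagged antibody raised against NOTCH3 rather than NOTCH3 protein; score merges spot fluorescence near 667 nm with spot signal to noise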
[3] = small-molecule binders of probe aNOTCH2, primary screen, biochemical, small-molecule microarray, 635/667 nm fluorescence (AID 1121); conditions: higher = more signal;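 also: score merges feature fluorescence read at 667 nm with its signal to noise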
[4] = biological target: Carbonic anhydrase 2 (Homo sapiens) (UniProt P00918); test: CAII small-molecule binders, profiling panel, biochemical, small-molecule microarray, Alexa647-labelled CAII (AID 1122); conditions: CAII-A647 binding fluorescence, higher = more signal
[5] = COS7 lysate on small-molecule microarray, probe aHis, 635 nm (AID 1123); conditions: COS7 cell lysate, fluorescence, higher = more signal;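 also: z-score combines 667nm fluorescence intensity with signal-to-noise per printed compound spot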
[6] = compound binding in COS7 lysate, probe aLAP1, primary screen, cell lysate, small-molecule microarray (AID 1124); conditions: probe aLAP1, fluorescence, higher = more signal;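 also: lysate comes from COS7 cells expressing LAP1 and is applied at 0.3 µg/mL; score merges spot fluorescence near 667 nm with signal-to-noise over triplicate slides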
Sam68 (KHDRBS1) = test: Sam68 small-molecule binders, primary screen, biochemical, small-molecule microarray, 635 nm fluorescence (AID 1125); conditions: small-molecule microarray binding, higher = more signal;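 also: score merges 667 nm channel intensity with signal to noise over triplicate slides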
[7] = system: Chordin-like protein 2 (CHRDL2); test: CHRDL2 small-molecule binders, primary screen, biochemical, small-molecule microarray, 635 nm fluorescence (AID 1126); conditions: small-molecule microarray binding, fluorescence 635 nm; higher = more signal;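 also: printed compound slides probed with Chrdl2 protein at 4 µg/mL for 1 h at 4 C; score merges 667 nm emission intensity with signal to noise over three replicate slides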
[8] = biological target: Concanavalin-A (Canavalia ensiformis) (UniProt P02866); test: ConA small-molecule binders, primary screen, artefact control for SMM control protein annotation, biochemical, small-molecule microarray, Alexa647 label, 635 nm (AID 1127); conditions: ConA-A647 binding fluorescence, higher = more signal;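 also: z combines 667 nm emission intensity with signal-to-noise across three replicate slides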
Chain of Concanavalin-A (Canavalia ensiformis) (P02866 whole entry, looked up): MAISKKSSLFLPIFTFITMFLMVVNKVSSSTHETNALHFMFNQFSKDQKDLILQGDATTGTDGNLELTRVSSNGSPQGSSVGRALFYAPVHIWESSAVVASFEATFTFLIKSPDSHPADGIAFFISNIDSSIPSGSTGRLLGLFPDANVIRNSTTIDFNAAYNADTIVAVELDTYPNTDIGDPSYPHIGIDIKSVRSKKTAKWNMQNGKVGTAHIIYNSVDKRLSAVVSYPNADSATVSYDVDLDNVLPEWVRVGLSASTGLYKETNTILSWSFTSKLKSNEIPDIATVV

[9] = anti-His antibody binders, primary screen, artefact control for SMM control protein annotation, biochemical, small-molecule microarray, 635 nm fluorescence (AID 1128); conditions: anti-His Alexa647 antibody binding, higher = more signal;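 also: score merges feature fluorescence with signal-to-noise for each printed compound spot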
[10] = system: Human papillomavirus type 1a E7 protein (residues 1-88); test: HPV1a E7 small-molecule binders, primary screen, biochemical, small-molecule microarray, residues 1-88, 635 nm (AID 1129); conditions: small-molecule microarray binding, fluorescence 635 nm; higher = more signal
[11] = biological target: Focal adhesion kinase 1 (Homo sapiens) (UniProt Q05397); test: small-molecule microarray binders of FAK, primary screen, biochemical, 635/667 nm fluorescence, BSA, DTT (AID 1130); conditions: PTK2 binding, 635 nm fluorescence, higher = more signal;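 also: composite of spot emission at 667 nm and signal to noise over triplicate slides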
Chain of Focal adhesion kinase 1 (Homo sapiens) (Q05397 whole entry, looked up): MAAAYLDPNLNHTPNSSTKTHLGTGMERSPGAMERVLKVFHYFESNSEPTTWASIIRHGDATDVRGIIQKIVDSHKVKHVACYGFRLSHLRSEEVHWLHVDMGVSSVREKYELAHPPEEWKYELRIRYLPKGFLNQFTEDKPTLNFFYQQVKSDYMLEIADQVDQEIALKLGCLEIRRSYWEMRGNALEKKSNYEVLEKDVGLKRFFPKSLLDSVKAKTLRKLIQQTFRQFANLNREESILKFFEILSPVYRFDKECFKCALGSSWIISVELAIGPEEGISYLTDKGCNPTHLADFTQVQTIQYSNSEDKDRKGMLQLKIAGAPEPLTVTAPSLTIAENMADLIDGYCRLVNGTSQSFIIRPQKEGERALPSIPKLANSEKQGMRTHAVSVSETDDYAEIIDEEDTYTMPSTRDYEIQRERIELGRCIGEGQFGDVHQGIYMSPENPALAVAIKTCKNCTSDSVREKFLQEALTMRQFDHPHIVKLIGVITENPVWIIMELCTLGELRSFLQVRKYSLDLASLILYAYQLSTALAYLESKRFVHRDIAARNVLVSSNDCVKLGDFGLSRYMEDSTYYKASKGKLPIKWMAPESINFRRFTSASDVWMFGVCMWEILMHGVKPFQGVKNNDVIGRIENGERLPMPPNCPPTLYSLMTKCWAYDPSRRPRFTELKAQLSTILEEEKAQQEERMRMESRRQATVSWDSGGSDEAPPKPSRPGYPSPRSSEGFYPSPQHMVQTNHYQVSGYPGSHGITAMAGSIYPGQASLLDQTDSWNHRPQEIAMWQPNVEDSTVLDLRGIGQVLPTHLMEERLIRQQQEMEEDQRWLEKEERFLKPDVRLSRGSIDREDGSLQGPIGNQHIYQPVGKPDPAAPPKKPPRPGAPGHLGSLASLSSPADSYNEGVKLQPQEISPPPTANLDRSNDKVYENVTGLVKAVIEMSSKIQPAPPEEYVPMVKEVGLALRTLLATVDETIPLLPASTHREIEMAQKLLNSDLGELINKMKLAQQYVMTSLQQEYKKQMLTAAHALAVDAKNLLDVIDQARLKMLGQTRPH

[12] = system: Fibrinogen (Alexa647-labelled); test: fibrinogen binders on compound microarrays, profiling panel, artefact control for SMM control-protein annotation, biochemical, small-molecule microarray, 635/667 nm fluorescence (AID 1131); conditions: fibrinogen-A647 binding fluorescence, higher = more signal;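 also: z-score merges 667 nm fluorescence with per-spot signal-to-noise over triplicate slides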
[13] = biological target: Follistatin (Homo sapiens) (UniProt P19883); test: follistatin binders on small-molecule microarrays, primary screen, biochemical, small-molecule microarray, 635/667 nm fluorescence (AID 1132); conditions: FST binding, 635 nm fluorescence, higher = more signal
Chain of Follistatin (Homo sapiens) (P19883 whole entry, looked up): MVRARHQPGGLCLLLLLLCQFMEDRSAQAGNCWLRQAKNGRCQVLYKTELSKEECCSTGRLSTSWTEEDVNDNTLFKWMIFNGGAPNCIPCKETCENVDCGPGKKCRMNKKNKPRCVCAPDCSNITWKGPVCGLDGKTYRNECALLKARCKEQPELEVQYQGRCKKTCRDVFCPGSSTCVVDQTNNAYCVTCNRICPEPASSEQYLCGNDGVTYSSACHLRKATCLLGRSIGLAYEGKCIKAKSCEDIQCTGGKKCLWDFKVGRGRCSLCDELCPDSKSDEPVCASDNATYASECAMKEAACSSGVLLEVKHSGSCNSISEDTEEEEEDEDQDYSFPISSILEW

[14] = biological target: Fibroblast growth factor 2 (Homo sapiens) (UniProt P09038); test: FGF2 binders on small-molecule microarrays, primary screen, biochemical, small-molecule microarray, 635/667 nm fluorescence (AID 1133); conditions: small-molecule microarray binding, FGF2, fluorescence 635/667; higher = more signal
Chain of Fibroblast growth factor 2 (Homo sapiens) (P09038 whole entry, looked up): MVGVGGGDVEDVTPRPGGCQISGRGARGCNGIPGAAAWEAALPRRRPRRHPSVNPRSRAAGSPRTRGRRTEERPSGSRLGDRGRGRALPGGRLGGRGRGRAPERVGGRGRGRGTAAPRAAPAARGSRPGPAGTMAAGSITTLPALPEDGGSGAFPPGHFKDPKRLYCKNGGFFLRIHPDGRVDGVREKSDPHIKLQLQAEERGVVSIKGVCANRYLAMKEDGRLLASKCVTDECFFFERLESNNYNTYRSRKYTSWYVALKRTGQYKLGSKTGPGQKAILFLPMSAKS

[15] = mitochondrial membrane potential change in A549 cells, profiling panel, cell-based, JC-1 fluorescence, basal, 24 h, 100 nL (AID 1138); conditions: higher = more signal;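 also: A549 lung adenocarcinoma cells under basal conditions with no added stimulus; test concentration not given here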
Lefty1 = Lefty1 binders on small-molecule microarrays, primary screen, biochemical, small-molecule microarray, 635/667 nm fluorescence (AID 1139); conditions: small-molecule microarray binding, fluorescence 635/667; higher = more signal
[16] = system: wheat germ agglutinin (Triticum aestivum), Alexa647-labelled; test: wheat germ agglutinin binders on compound microarrays, profiling panel, artefact control for SMM control-protein annotation, biochemical, small-molecule microarray, 635/667 nm fluorescence (AID 1140); conditions: WGA-A647 binding, 635 nm fluorescence, higher = more signal;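 also: score merges 667 nm feature emission with signal to noise over triplicate slides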
[17] = biological target: Luciferin 4-monooxygenase (Photinus pyralis) (UniProt P08659); test: firefly luciferase enzyme inhibitors, primary screen, biochemical, luminescence, purified enzyme, 2006 set (AID 1141); conditions: SteadyGlo luminescence, 30 min, higher = more signal, called active from +8 up or from −8 down;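 also: cell-free assay with purified firefly luciferase at 100 ng per well in PBS; test concentration not given here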
Chain of Luciferin 4-monooxygenase (Photinus pyralis) (P08659 whole entry, looked up): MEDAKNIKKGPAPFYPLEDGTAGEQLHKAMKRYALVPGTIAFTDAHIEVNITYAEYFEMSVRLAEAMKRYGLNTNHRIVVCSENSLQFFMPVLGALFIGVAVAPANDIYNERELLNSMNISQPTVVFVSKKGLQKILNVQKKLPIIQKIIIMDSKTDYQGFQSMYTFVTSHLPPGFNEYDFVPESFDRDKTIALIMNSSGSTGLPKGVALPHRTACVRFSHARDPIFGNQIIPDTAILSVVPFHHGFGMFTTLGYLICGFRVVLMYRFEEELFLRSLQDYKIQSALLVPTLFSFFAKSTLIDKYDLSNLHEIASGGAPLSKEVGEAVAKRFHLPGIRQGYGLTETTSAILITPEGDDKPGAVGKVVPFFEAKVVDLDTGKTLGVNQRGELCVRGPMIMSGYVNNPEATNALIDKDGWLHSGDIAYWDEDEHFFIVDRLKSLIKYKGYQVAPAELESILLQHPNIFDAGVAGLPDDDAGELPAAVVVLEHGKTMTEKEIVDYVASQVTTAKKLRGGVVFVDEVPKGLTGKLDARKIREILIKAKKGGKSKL

Structure (SMILES) | composite z-score (Albumin (Bos taurus)) | composite Z-score [1] | composite z-score [2] | composite z-score [3] | composite z-score [4] | composite z-score [5] | composite z-score [6] | composite z-score (Sam68 (KHDRBS1)) | composite z-score [7] | composite z-score [8] | composite z-score [9] | composite z-score [10] | composite z-score [11] | composite z-score [12] | composite z-score [13] | composite z-score [14] | z-score [15] | composite z-score (Lefty1) | composite z-score [16] | z-score [17]
O=C1C[C@@](C(=O)NC2CC2)(c2ccc([N+](=O)[O-])cc2)[C@@H](c2ccc(CO)cc2I)N1C1CCCCC1 | 0.554 | 0.142 (inactive) | 0.0596 | -0.14 | 0.452 | 1.77 | -0.0328 | 1.29 | 0.397 | 1.04 | 0.342 | 1.24 | -0.109 | 0.895 | 1.24 | 1.27 | 1.75 | 1.14 | 0.587 | -0.234 (inactive)
O=C1C2C=CC(C(O)CCc3ccccc3)N(Nc3ccccc3F)C2C(=O)N1c1ccccc1 (stereo not given) | 0.955 | -0.585 (inactive) | 0.331 | -0.0677 | 0.755 | 2.69 | 0.185 | 1.22 | -0.47 | 0.893 | 1.49 | 1.14 | 1.01 | 0.434 | 1.25 | -0.449 | 0.00533 | 0.0364 | 0.548 | 1.48 (inactive)
NC(=O)NCC#Cc1ccc2c(c1)[C@]1(C(=O)N2)[C@H](C(=O)Nc2nc3ccccc3s2)[C@H]2C(=O)O[C@H](c3ccccc3)[C@H](c3ccccc3)N2[C@@H]1c1ccccc1OCCO | 0.46 | 1.24 (inactive) | 1.1 | 0.0196 | 0.39 | 2.83 | 1.14 | 1.18 | 0.277 | 1.08 | 0.678 | 0.759 | 0.997 | 0.764 | 1.22 | 0.624 | -2.46 | 1.34 | 1.1 | -0.921 (inactive)
CC(C)C(O)C1C=CC2C(=O)NC(=O)C2N1Nc1ccc(Cl)cc1Cl (stereo not given) | 0.523 | 0.449 (inactive) | -0.0414 | -0.0659 | 0.751 | 1.78 | 1.33 | 0.531 | -0.827 | -0.478 | 1.03 | 1.19 | 1.08 | 0.921 | 0.345 | -0.292 | -0.518 | -0.556 | 1.35 | -0.089 (inactive)
CCCC[C@@H]1C[C@H]1[C@@H](NC(=O)c1ccco1)c1ccc(-c2ccccc2)cc1 | 0.0697 | 0.572 (inactive) | 0.0155 | 0.0474 | 0.344 | -0.66 | -0.305 | 0.325 | -0.33 | 0.163 | 0.633 | 0.665 | 0.218 | -0.275 | 0.038 | -0.199 | -1.12 | -0.0072 | 0.124 | 1.01 (inactive)
COc1cc(C(O)C2C=CC3C(=O)NC(=O)C3N2Nc2ccccn2)cc(OC)c1OC (stereo not given) | 0.354 | 0.183 (inactive) | -0.108 | 0.0339 | 0.749 | 2.43 | -0.0653 | 0.466 | 0.361 | 0.585 | 1.26 | 0.852 | 0.184 | 0.764 | 0.169 | 0.158 | 0.623 | -0.188 | 0.0705 | -0.0958 (inactive)
NC(=O)NCC#Cc1ccc2c(c1)[C@]1(C(=O)N2)[C@H](c2ccc(O)cc2)N2[C@H](c3ccccc3)[C@H](c3ccccc3)OC(=O)[C@H]2[C@@H]1C(=O)O | 0.43 | 0.619 (inactive) | -0.725 | -0.281 | 0.241 | 0.547 | -0.0085 | -0.0756 | -1.43 | 0.411 | 0.948 | -0.404 | -0.415 | -0.159 | -0.386 | -0.912 | -0.61 | -0.283 | -0.142 | 0.323 (inactive)
COC(=O)[C@@]1(Cc2ccc(OC)cc2)[C@H]2c3cc(C(=O)N(C)C)n(C)c3C[C@H]2CN1C(=O)c1ccccc1 | 1.03 | 0.0517 (inactive) | 0.839 | 0.284 | 0.76 | 3.16 | 0.0675 | 1.31 | -0.1 | 1.15 | 0.392 | 1.27 | 0.698 | 0.97 | 1.22 | 0.0022 | 1.05 | 0.146 | 1.11 | 1.82 (inactive)
COC(=O)[C@@]1(Cc2ccc(OC)cc2)[C@H]2c3cc(C(=O)N4CCCC4)n(Cc4ccc(C)c(F)c4F)c3C[C@H]2CN1C(=O)c1ccccc1 | 1.05 | -0.572 (inactive) | 0.538 | 0.223 | 0.744 | 3.22 | 0.345 | 1.3 | -0.596 | 1.15 | 1.39 | 1.27 | 1.32 | 0.97 | 0.884 | -0.294 | 1.41 | -0.161 | 1.32 | 1.44 (inactive)
COc1ccc(CCNC(=O)[C@@]2(Sc3ccc(C)cc3)CC(=O)N(C(C)C)[C@@H]2c2ccc(CO)cc2I)cc1 | -0.235 | -0.174 (inactive) | -0.0647 | 0.0118 | 0.304 | 1.04 | 0.648 | 0.0063 | -0.578 | -0.613 | 0.622 | 0.178 | 0.0367 | 0.144 | -0.147 | -0.172 | 0.968 | -0.979 | -0.258 | -0.436 (inactive)
CO[C@H]1O[C@H](CO)[C@@H](OC(=O)Nc2ccc(Oc3ccccc3)cc2)[C@H](OC(=O)Nc2ccc3c(c2)OCO3)[C@H]1OC(=O)Nc1ccc2c(c1)OCO2 | 0.703 | 0.705 (inactive) | 0.264 | 0.0976 | 0.471 | 2.19 | 0.763 | 1.3 | 0.317 | 1.12 | 1.83 | 1.2 | 1.29 | 0.933 | 1.34 | 0.957 | -0.249 | 1.05 | 1.18 | -6.84 (inactive)
